Measured values as given in PubChem BioAssay (Tox21).
Records with an inconclusive call do not appear. A call without a number means that no potency is given here. Activity calls are given as the source filed them. The call rests on the fitted dose curve; in most records, active means well fitted activation curve with a large enough effect in the signal ratio in the repeat runs (not every such curve was filed as active); inconclusive means weak or mixed curves; inactive means flat fitted curve, though single readings scatter; the % refers to the signal ratio. Square brackets hold non-standard residues; d marks the D form. Peptide text beside a SMILES is read from it. pGlu = O=C1CC[C@@H](C(=O)O)N1

Assay: p53 small molecule agonists, cell-based qHTS assay (AID 1963582)
Summary of the method: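 Quantitative HTS in p53RE-bla cells: after a 5 h settling period, compounds delivered in DMSO were left on cells for 16 h at 37 C, and reporter induction was measured as fluorescence following 2 h substrate loading.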

Row | SMILES | Potency
1 | CC(=O)/C(C)=C/C1C(C)=CCCC1(C)C (stereo not drawn) | inactive
2 | Cc1cc2nc(N)sc2cc1C | inactive
3 | Cc1cc2c(cc1CC(=O)c1sccc1S(=O)(=O)Nc1onc(C)c1Cl)OCO2 | inactive
4 | CCN(CCCc1ccccc1)CCCc1ccccc1 | inactive
5 | CCCC(=O)OCCc1ccccc1 | inactive
6 | CC1(COc2ccc(CC3SC(=O)NC3=O)cc2)CCCCC1 (stereo not drawn) | inactive
7 | CC(C)C[C@H](NC(=O)CNC(=O)[C@H](Cc1ccc(O)cc1)NC(=O)[C@H](CO)NC(=O)[C@H](Cc1c[nH]c2ccccc12)NC(=O)[C@H](Cc1cnc[nH]1)NC(=O)[C@@H]1CCC(=O)N1)C(=O)N[C@@H](CCCN=C(N)N)C(=O)N1CCC[C@H]1C(=O)NCC(N)=O (stereo in doubt) | inactive
8 | C[C@H](CCC(=O)O)[C@H]1CC[C@H]2[C@@H]3CC[C@@H]4C[C@H](O)CC[C@]4(C)[C@H]3C[C@H](O)[C@]12C | inactive
9 | CCCCCCCCCCCCOCCOCCOCCOCCOCCOCCOCCOCCOCCO | inactive
10 | O=C1C=CC(=O)N1c1cccc(N2C(=O)C=CC2=O)c1 | inactive
11 | CCCCCCCCCOC(=O)CCCCC(=O)OCCCCCCC | inactive
12 | Cc1cc(O)c(C(C)C)cc1Cl | inactive
13 | CCCc1ncc(C[n+]2ccccc2C)c(N)n1 | inactive
14 | CCCCC(=O)O[C@]1(C(=O)CO)[C@@H](C)C[C@H]2[C@@H]3CCC4=CC(=O)C=C[C@]4(C)[C@@]3(F)[C@@H](O)C[C@@]21C | inactive
15 | C[C@]12CC[C@H]3C(=CCc4cc(O)ccc43)[C@@H]1CCC2=O | inactive
16 | Cc1cc(C)c(/C=C2\C(=O)Nc3ccccc32)[nH]1 | inactive
17 | C/C(=C\c1ccc(C(=O)O)cc1)c1ccc2c(c1)C(C)(C)CCC2(C)C | inactive

Row | SMILES | Potency
18 | Cc1[nH]cnc1C[C@H]1CCc2c(C)c3ccccc3n2C1=O | inactive
19 | CCNC(=O)[C@@H]1CCCN1C(=O)[C@H](CCCN=C(N)N)NC(=O)[C@H](CC(C)C)NC(=O)CNC(=O)[C@H](Cc1ccc(O)cc1)NC(=O)[C@H](CO)NC(=O)[C@H](Cc1c[nH]c2ccccc12)NC(=O)[C@H](Cc1cnc[nH]1)NC(=O)[C@@H]1CCC(=O)N1 ([pGlu]HWSYGLRP-NHEt) | inactive
20 | CC(C)c1ccccc1C(C)C | inactive
21 | CCCCCC/C=C\CCCCCCCC(=O)O | inactive
22 | CCN1CCN(C(=O)N[C@@H](C(=O)N[C@@H]2C(=O)N3C(C(=O)O)=C(CSc4nnnn4C)CS[C@H]23)c2ccc(O)cc2)C(=O)C1=O | inactive
23 | CCCC(CC)c1ccccc1 (stereo not drawn) | inactive
24 | CC(C)C(C)(C)C(C)(C)C(C)(C)S | inactive
25 | CC(C)(C)C(=O)c1ccccc1 | inactive
26 | CCCCC(CC)COC(=O)CCCCC(=O)OCc1ccccc1 (stereo not drawn) | inactive
27 | O=C(O)CN1C(=O)c2cccc3cccc(c23)C1=O | inactive
28 | CC(NCCC(c1ccccc1)c1ccccc1)c1ccccc1 (stereo not drawn) | inactive
29 | CC(Cc1cccc(C(F)(F)F)c1)NCCOC(=O)c1ccccc1 (stereo not drawn) | inactive
30 | COc1ccc2c(c1)c(CC(=O)OC/C=C(\C)CC/C=C(\C)CCC=C(C)C)c(C)n2C(=O)c1ccc(Cl)cc1 | inactive
31 | CCCCCCCCCCCCN(CCCCCCCCCCCC)CCCCCCCCCCCC | inactive
32 | CCCc1ccc(OCC(=O)N2CCN(C(=O)COc3ccc(CCC)cc3OC)CC2)c(OC)c1 | inactive
33 | Clc1ccc2nsnc2c1NC1=NCCN1 | inactive
